Bioassay records deposited in PubChem BioAssay by National Center for Advancing Translational Sciences (NCATS).
HP1b binding inh: inhibitors of HP1-beta chromodomain binding to methylated histone tails | P83916 | AlphaScreen HP1-beta / biotin-H3K9me3 peptide binding | Potency, µM (top dose mostly 114 µM), usual class: inhibitors | hit rate 0.56% among 390,000 | AID 540317; further: nearly all actives have a fitted effect of over 70% in size
Target sequence (P83916 whole entry, looked up): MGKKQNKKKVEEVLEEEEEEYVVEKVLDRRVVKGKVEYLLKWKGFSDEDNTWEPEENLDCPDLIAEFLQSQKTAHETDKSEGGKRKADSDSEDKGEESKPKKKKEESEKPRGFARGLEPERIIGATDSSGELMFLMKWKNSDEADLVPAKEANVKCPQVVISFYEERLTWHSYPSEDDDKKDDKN
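HP1-beta protein (50 nM final) preincubated 30 min at room temperature with biotinylated H3(1-18)K9me3 peptide (50 nM) in PBS pH 7.4, 0.01% Tween-20, then compound added for 30 min. AlphaScreen streptavidin donor/nickel chelate acceptor beads (10 ug/mL final), 30 min dark, luminescence read.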
BAZ2B inh: inhibitors of human BAZ2B bromodomain. Q9UIF8. AlphaScreen BAZ2B-H3K14Ac peptide displacement. Potency, µM (highest dose often 114 µM), actives largely listed as inhibitors. hit rate 4.4% among 360,000. AID 504333; further: nearly all actives have a fitted effect of over 60% in size
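AlphaScreen displacement: compounds (up to 110uM) incubated 30 min at room temperature with a preformed 50 nM BAZ2B/50 nM biotinylated H3K14Ac peptide complex in PBS pH 7.4 with Tween-20. Donor and acceptor beads at 10 ug/mL final added, 20 min light-protected before reading.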
CtBP-E1A inh: blocks the CtBP interaction with E1A | AlphaScreen GST-E1A/His-CtBP binding, 1536-well; hits give low values | activity change, % (concentration not given with the values) | hit rate 0.49% among 340,000; in the data active means activity change below about -65%; inconclusive means mostly about -30% to -63%
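In 5 uL wells, 23 nL compound meets equimolar GST-E1A and His-CtBP (5X stock 125 nM each) for 2 h, 37 °C. Beads (5X, 50 ug/mL) then 1 h, 37 °C, dark.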
JMJD2A Tudor inh: blocks the human JMJD2A Tudor domain; O75164; AlphaScreen JMJD2A-Tudor / H3K4me3 peptide binding; Potency, µM (top dose mostly 114 µM), hits mostly inhibitors; hit rate 4.4% among 390,000; AID 504339; further: nearly all actives have a fitted effect of over 50% in size
Six1-Eya2 blk: inhibitors of human Six1/Eya2 interaction | Q15475+O00167 | AlphaScreen GST-Six1/His-Eya2 binding, biochemical; hits give low values | activity change, % (no concentration beside the values) | hit rate 0.56% among 360,000 | AID 651725; in the data active means activity change below about -65%; inconclusive means mostly about -30% to -63%
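AlphaScreen with GST-Six1 and His-Eya2 (5X mix: 250 nM and 500 nM), glutathione donor and nickel acceptor beads; buffer 50 mM Tris pH 8.0, 300 mM NaCl, 1 mM TCEP; 1 h at 37 C in the dark.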
G9a inh: blocks human histone lysine methyltransferase G9a; Potency, µM (highest dose often 102 µM), most hits filed as inhibitors; Q96KQ7; G9a H3K9 monomethylation, AlphaScreen, 2 h; hit rate 8.8% among 350,000; further: nearly all actives have a fitted effect of over 75% in size
Target sequence (Q96KQ7 913-1193 limits assumed): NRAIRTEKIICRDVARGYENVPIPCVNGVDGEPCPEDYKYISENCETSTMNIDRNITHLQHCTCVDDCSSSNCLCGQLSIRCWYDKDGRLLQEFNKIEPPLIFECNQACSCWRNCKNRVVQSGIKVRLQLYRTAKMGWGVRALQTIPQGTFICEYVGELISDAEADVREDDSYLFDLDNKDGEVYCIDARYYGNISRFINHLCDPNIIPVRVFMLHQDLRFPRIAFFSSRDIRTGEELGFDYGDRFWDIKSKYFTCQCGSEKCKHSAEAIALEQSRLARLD
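Step 1: enzyme (final 20 nM) with compound, 15 min RT. Step 2: substrate peptide 500 nM and SAM 20 uM, 2 h RT. Step 3: anti-H3K9me1 antibody and AlphaScreen beads, 10 min, then plate read.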
Each line names hits and unclear results; the compound was inactive in the other large screens. In the library only some 10% were active in any assay of this set; here they are far more common. Unless noted, the call rests on the fitted dose curve; in most records, active means well fitted inhibition curve with a large enough effect; inconclusive means small, poorly fitted or top-dose-only effect; inactive means no such curve, though single readings can be large or run the other way.

CC(C)N1CCN(S(=O)(=O)c2ccc3ccccc3c2)CC1	HP1b binding inh inconclusive, BAZ2B inh inconclusive, JMJD2A Tudor inh 16µM (no result: CtBP-E1A inh, G9a inh)
CC1CCCCN1C(=O)CN(C)S(=O)(=O)c1cccc2nsnc12 (configuration not stated)	none
CC(C)(C)C(=O)Nc1c2c(nn1-c1ccc(F)cc1)CSC2	none (no result: CtBP-E1A inh)
S=c1[nH]nc(CCc2ccccc2)n1Cc1ccccc1	JMJD2A Tudor inh inconclusive, G9a inh 3.5µM
CC1(C)CC(=O)C2=C(C1)N(c1ccccc1C#N)C(N)=C(C#N)C2c1cccs1 (configuration not stated)	BAZ2B inh 56µM, JMJD2A Tudor inh inconclusive, G9a inh 40µM
Cc1ccc(C(C)(O)CS(=O)(=O)Cc2ccccc2Cl)cc1 (configuration not stated)	G9a inh 45µM
O=C(Oc1ccc(Cl)c2cccnc12)N1CCCCC1	none
CCn1c2ccccc2c2cc(NC(=O)COc3cc(C)ccc3C)ccc21	none (no result: CtBP-E1A inh, Six1-Eya2 blk)
COc1ccc(C(=O)Nc2ccnn2C2CCN(Cc3cnn(C)c3)CC2)cc1	none
Clc1ccc(Cl)c(OCCCCNCc2ccccc2)c1	HP1b binding inh inconclusive, BAZ2B inh inconclusive, JMJD2A Tudor inh 1.3µM, G9a inh inconclusive
COc1cc(/C=C2/C(C)=C(C#N)c3nc(N)c(C#N)c(C)c32)ccc1OCC(=O)O	BAZ2B inh 45µM, Six1-Eya2 blk inconclusive (no result: CtBP-E1A inh, G9a inh)
CCOc1ccc(Cc2nccc3cc(OCC)c(OCC)cc23)cc1OCC	none (no result: HP1b binding inh, BAZ2B inh, CtBP-E1A inh, JMJD2A Tudor inh, Six1-Eya2 blk)
FC(F)(F)c1ccc(-c2cccc3c2C2CC3CCN2Cc2ccc3c(c2)OCO3)cc1 (configuration not stated)	none (no result: HP1b binding inh, BAZ2B inh, JMJD2A Tudor inh, G9a inh)
CCOc1cc(/C=C(/C#N)c2nc3ccccc3[nH]2)ccc1OCc1ccc(C(=O)O)o1	BAZ2B inh inconclusive, CtBP-E1A inh inconclusive, Six1-Eya2 blk inconclusive, G9a inh 71µM
O=C(NC1CC1)c1ccc(S(=O)(=O)NC2CCCCCC2)cc1	none
COc1cccc(Nc2ncc(C#N)c(N)n2)c1	none
O=C(O)c1ccccc1NCc1cccnc1	none (no result: BAZ2B inh, G9a inh)
Cc1cc(NC(=O)CCC(=O)N(CC(=O)NC2CCCC2)Cc2ccc3c(c2)OCO3)no1	G9a inh 50µM
Cc1nc2ccccc2c(=O)n1NC(=O)c1ccc([N+](=O)[O-])cc1	JMJD2A Tudor inh 8.9µM (no result: BAZ2B inh)
Cc1ccc(-n2ncc3c(NCc4cccnc4)ncnc32)c(C)c1	none
NC(=S)N/N=C/c1ccc(-c2ccccc2)o1	BAZ2B inh inconclusive, G9a inh 6.3µM
Cc1ccc2sc(N3CCN(C(=O)C4COc5ccccc5O4)CC3)nc2c1C (configuration not stated)	none (no result: CtBP-E1A inh, Six1-Eya2 blk)
COc1cc(CC2C(=O)Nc3ccccc32)cc(C)c1O (configuration not stated)	G9a inh 35.5µM
COc1ccc(C(=O)CN2CCN(S(=O)(=O)c3cccc([N+](=O)[O-])c3)CC2)cc1	G9a inh inconclusive
CC(=O)Nc1nc(N2C(=O)c3ccccc3C2=O)n(-c2ccccc2)n1	BAZ2B inh inconclusive, CtBP-E1A inh inconclusive, JMJD2A Tudor inh 79µM, G9a inh inconclusive
O=C(O)CCNc1ccc(NCCC(=O)O)c2c1C(=O)c1ccccc1C2=O	HP1b binding inh 14µM, BAZ2B inh 11µM, JMJD2A Tudor inh 22µM, Six1-Eya2 blk -85, G9a inh 13µM (no result: CtBP-E1A inh)
CCCN1C(=O)S/C(=C\c2ccc(N3CCOCC3)o2)C1=O	HP1b binding inh inconclusive, JMJD2A Tudor inh inconclusive, G9a inh 4µM
COc1cc(NC(=O)C2CC2)c(C(=O)O)cc1OC	G9a inh 50µM
Nc1[nH]n(-c2ccccc2)c(=O)c1N=Nc1ccc2c(c1)OCO2	HP1b binding inh inconclusive, BAZ2B inh 3.98µM, JMJD2A Tudor inh 10µM, Six1-Eya2 blk inconclusive
O=C(N/N=C/c1cccs1)c1cc(-c2cccc3ccccc23)n[nH]1	none (no result: CtBP-E1A inh)
C=CCNc1nc(C(=O)OCC(=O)Nc2ccc(S(N)(=O)=O)cc2)cs1	BAZ2B inh 89µM, JMJD2A Tudor inh inconclusive
Nc1ncnc2c1ncn2[C@@H]1O[C@H](CN=C2NS(=O)(=O)c3ccccc32)[C@@H](O)[C@H]1O	none (no result: BAZ2B inh, G9a inh)
COc1cccc(Nc2nc(-c3ccc(O)cc3)cs2)c1	BAZ2B inh inconclusive, JMJD2A Tudor inh inconclusive, G9a inh 50µM
Cc1ccc2nc(C3CCN(C(=O)c4ccco4)CC3)[nH]c2c1	BAZ2B inh inconclusive, JMJD2A Tudor inh inconclusive, G9a inh 56µM
NC(=O)c1[nH]cnc1N=NN(CCO)Cc1ccccc1	none (no result: HP1b binding inh, BAZ2B inh, JMJD2A Tudor inh, G9a inh)
N#Cc1ccc(COn2nnc3ccccc32)cc1	G9a inh 89.1µM
Cc1ccc2[nH]c(=O)c(CN(Cc3ccccc3)Cc3nnnn3Cc3ccco3)cc2c1	none (no result: BAZ2B inh, CtBP-E1A inh, Six1-Eya2 blk, G9a inh)
Cc1nnsc1-c1nc2ccccc2[nH]1	G9a inh 28.2µM (no result: BAZ2B inh)
C(/C=C/c1ccco1)=N/N1CCN(c2ccccc2)CC1	HP1b binding inh inconclusive, BAZ2B inh 28µM, CtBP-E1A inh inconclusive, JMJD2A Tudor inh inconclusive, Six1-Eya2 blk inconclusive, G9a inh 40µM
Cc1cccc(N=Nc2cnc(N)s2)c1	HP1b binding inh inconclusive, BAZ2B inh inconclusive, JMJD2A Tudor inh 45µM, G9a inh 28µM
Cc1ccc2scc(N3CCCC(C)C3)c(=O)c2c1 (configuration not stated)	JMJD2A Tudor inh inconclusive, G9a inh inconclusive (no result: CtBP-E1A inh, Six1-Eya2 blk)
O=[N+]([O-])c1ccc(Oc2ccc(F)cc2)c2ccncc12	BAZ2B inh 50µM, JMJD2A Tudor inh inconclusive, G9a inh inconclusive
Nc1c(Cl)cc2c(c1Oc1ccccc1)C(=O)c1ccccc1C2=O	BAZ2B inh inconclusive, Six1-Eya2 blk inconclusive, G9a inh 10µM
COc1cccc(Cn2cnc3c(NS(=O)(=O)c4cc(Cl)ccc4Cl)c(C)c(C)cc32)c1	G9a inh 8.91µM
CC(=O)N(Cc1cc(=O)[nH]c2ccccc12)c1ccc(C)cc1	G9a inh 31.6µM
O=C(NCc1ccc2c(c1)CCN2C(=O)c1ccc(F)cc1)c1cc2ccccc2[nH]1	none (no result: CtBP-E1A inh, Six1-Eya2 blk)
CCOC(=O)c1c(C)oc2cc(Br)c(O)c(Br)c12	G9a inh 6.31µM
Cc1onc(-c2ccccc2Cl)c1C(=O)Nc1nc2ccc(S(C)(=O)=O)cc2s1	none
Cc1ccc(NC(=O)CSCc2cc(=O)n3nc(C4CC4)sc3n2)cc1	JMJD2A Tudor inh 32µM
CC(NCc1ccc2c(c1)OCO2)C(=O)NC1CCCCC1 (configuration not stated)	JMJD2A Tudor inh inconclusive
O=C(Oc1cccc2c(O)cccc12)c1ccccc1Cl	none (no result: BAZ2B inh, G9a inh)
COc1cccc(Cn2cnc3c(NS(=O)(=O)c4ccc(Cl)cc4Cl)c(C)c(C)cc32)c1	none (no result: G9a inh)
CCOc1cc(N2CCOCC2)c(OCC)cc1NC(=O)COC(=O)C1CCCN1S(=O)(=O)c1ccccc1F (configuration not stated)	none (no result: CtBP-E1A inh)
